Results from the supplement of paper PMC6555819.

Assays:
Assay in all cases: PBM binding z-score (relative to random genomic background probes); higher = stronger binding; sequences stand for … in GC…GCGATTGACAGCGTAGAATGAAGG
[1] = test system: RARb homodimer (NR concentration 270 nM)
Outline: (§1)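 Regression normalization was applied to scanned fluorescence from custom Agilent 4×180K protein-binding microarrays. Before scanning, arrays were incubated 1 h with ligand-free nuclear receptor dimers, and binding was detected with antibodies against each partner (one per run). Binding z-scores use the random background probes as reference.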

[2] = test system: RARg:RXRa (NR concentration 270 nM, RXRa partner concentration 90 nM)
Outline: as §1

[3] = test system: RARg homodimer (NR concentration 270 nM)
Outline: as §1

[4] = test system: RXRa DBDmut IVT, anti-RXR (DBD mutation: RXRa K156A/R161A, NR concentration 90 nM)
Outline: as §1

[5] = test system: RXRa homodimer (NR concentration 180 nM)
Outline: as §1

[6] = test system: THRa:RXRa (NR concentration 90 nM, RXRa partner concentration 90 nM)
Outline: as §1

[7] = test system: THRa homodimer (NR concentration 90 nM)
Outline: as §1

[8] = test system: VDR homodimer (NR concentration 270 nM)
Outline: as §1

Sequence | PBM binding z-score [1] | PBM binding z-score [2] | PBM binding z-score [3] | PBM binding z-score [4] | PBM binding z-score [5] | PBM binding z-score [6] | PBM binding z-score [7] | PBM binding z-score [8]
TTACCAAGGTGAAAGGTTGTTGATGCACGCCTTG | 0.999 | 1.65 | 0.911 | 0.0428 | 2.58 | 2.15 | 0.748 | 0.0809
TAGCCTAGGTCATGCGGGGCAGTATAGTGTCGGC | 3.26 | 4.01 | 4.41 | 0.368 | 3.22 | 3.56 | 1.08 | 1.5
CCTATTAGTTGACCATAAGGGCCACCGAAGCTCG | 1.51 | 0.432 | 0.644 | 0.143 | 0.414 | 0.438 | 0.222 | 0.354
TAGCCTAGGTCATGGGCCAGTAGACCACGCGAAC | 3.01 | 4.29 | 4.33 | -0.149 | 3.68 | 3.04 | 1.09 | 0.284
TAGCCTAGGTCATTGGGCCAGTATCGTACGCATC | 2.91 | 3.85 | 4 | 1.73 | 2.84 | 2.87 | 1.01 | 1.43
AGTCAAAGTTCACTAGGTAACCTAAGATTCAGCT | 3.75 | 5.2 | 5.66 | 4.32 | 4.04 | 2.46 | 0.759 | 4.29
CCTACTAGGCCATCAGGTCATTGATATCAACGTT | 3.07 | 2.45 | 2.56 | 1.43 | 1.71 | 3.32 | 3.28 | 2.51
TCAAGTTGGTCACGGAGGTCACACACGACGGGTA | 4.54 | 4.9 | 4.56 | 1.53 | 4.68 | 3.72 | 2.55 | 3.44
GTACCACGGTGAATAGGTCGTTGATGAGTAGGCG | 0.859 | 0.755 | 0.261 | -0.3 | 0.707 | 0.209 | -0.565 | 0.098
ATCGCAAGGTCGACGAGGTGAGTATACACCGTTT | 1.72 | 2.58 | 2.37 | 1.32 | 2.26 | 3.41 | 1.26 | 1.21
CCTACTGGGCCACGGAAGGTCATTGATTCAGTGA | 3.78 | 2.93 | 2.38 | -0.515 | 2.57 | 3.67 | 0.727 | 1.2
GCGACTGGGGCATCAGCAGGTTACCAAAACTTAA | 1.16 | 0.879 | 0.0539 | -0.286 | 0.238 | 1.19 | 0.0193 | -0.326
AATACAGGGTCACTAGGCCGGAGTAGGTACGAAT | 3.18 | 5.13 | 4.62 | 2.81 | 5.28 | 3.4 | 1.2 | 2.61
CAAACTAAGTCAAGGTCAAAGTCGGTTTGTGCCA | 4.04 | 4.35 | 4.17 | 2.72 | 4.85 | 4 | 3.38 | 4.09
CCGACTGGGGCAGGGTTACCATAACGCACAGCCA | 1 | 0.693 | 0.718 | -1.08 | 1.06 | 0.632 | -0.0778 | -0.615
CCGACTGGGCCACGAAAGGTCATTGATTCAGTGA | 4.83 | 4.59 | 4.35 | 0.758 | 4.99 | 3.87 | 0.668 | 1.78
CTCGCAAGGTCGGTTGAGGTGAGTATACGGATAA | 1.72 | 1.27 | 1.25 | 0.828 | 1.01 | 4.74 | 1.75 | 0.439
TCTGCTAGGTCAGTTGATCAGCTAACGAGCTGCC | 2.08 | 2.57 | 3.41 | 0.576 | 0.945 | 1.28 | 0.115 | -0.722
TCGAGTAGATTACCAATGGGGCATTCAGCTTTCT | -0.458 | -0.531 | -0.494 | 0.278 | -0.304 | -0.599 | -0.825 | -0.571

Sequence | PBM binding z-score [1] | PBM binding z-score [2] | PBM binding z-score [3] | PBM binding z-score [4] | PBM binding z-score [5] | PBM binding z-score [6] | PBM binding z-score [7] | PBM binding z-score [8]
CAAACTAGGTCACCTGAAGGTCAAAGTCCGCATG | 5.57 | 8.05 | 7.61 | 2.29 | 6.63 | 4.16 | 2.96 | 3.86
ATATGTAGGTTATCGGGTTATTCAGTTTGCGCAT | 1.48 | 1.3 | 1.01 | 1.14 | 1.6 | 1.78 | 1.58 | 2.11
AGAATGAGGTTATTAAGATCAGGGCATTGCGGTC | 1.67 | 1.47 | 1.12 | 2.13 | 2.02 | 2.61 | 1.18 | 1.74
GATACAGGGTCAAGGCCACAGTACGCGTATTGAT | 3.85 | 5.44 | 5.11 | 2.15 | 5.9 | 3.69 | 1.85 | 1.84
CCTACTGGGCCATTCAGAGGTCATTGACCATATG | 4.16 | 4.57 | 3.23 | 0.945 | 3.98 | 3.28 | 1.45 | 3.34
ATATGTAGGTTATGGGTCATTCAGGTTGGTTCGC | 2.97 | 3.09 | 2.28 | 1.31 | 3.79 | 2.74 | 1.53 | 2.76
CCTAGTTGGTCAGGAGGTTACACACCGGATATGA | 1.49 | 1.67 | 1.33 | 0.179 | 1.3 | 1.03 | 0.918 | 0.702
TCTGCTAGGTCAACGAGGGTCAGCTAATCTGCTA | 4.57 | 5.29 | 6.13 | 1.47 | 3.94 | 4.76 | 1.14 | 0.552
CTCGAAAGGTCGGTTGATGTGAGTATACGGATAA | 1.8 | 2.39 | 2.37 | 0.767 | 1.96 | 2.01 | -0.0197 | 0.986
ATATGTAGCTTATCGGGTCATTCAGTTTGCGCAT | 2.24 | 1.85 | 1.35 | 1.26 | 2.35 | 3.03 | 2.6 | 3.7
CCGACTGGGCCAGAAAGGTTACCATACCATCCGG | 1.97 | 1.28 | 0.921 | -0.772 | 1.58 | 1.04 | -0.354 | 0.0109
ACAGACAGGTGAGTGAAGGTAACTTAGCTGGACG | -0.0414 | 0.357 | 0.463 | -0.514 | 0.233 | 1.46 | -0.186 | -0.226
CCTACTGGGCCTCGAAAGGTCATTGATTCAGTGA | 4.35 | 4.09 | 3.27 | 0.125 | 4.83 | 3.14 | 0.721 | 1.43
AGAATGAGGTTATACGTAGATCAGGGATGAAAGT | 1.04 | 1.74 | 1.27 | 1.92 | 2.47 | 2.23 | 0.607 | 0.865
CGTCCAAGGTCAAAGGACAGTGAAGAGATGACGG | 4.02 | 5.79 | 6.52 | 3.52 | 5.67 | 3.76 | 1.95 | 2.37
TCTGCTAGGTCAACGATGGTAAGCTAATCTGCTA | 2.66 | 3.8 | 4.83 | 0.819 | 2.4 | 2.62 | 0.291 | -0.612
TCTTGTAGATCAAGCAGGTTAATAAAGCCTGAGT | -0.223 | -0.313 | -0.28 | 0.435 | 0.2 | 0.0183 | -0.531 | 0.0475
TCTTGTAGATAAGCAGGTTAAGAAAGCTGGCCAA | -0.166 | -0.153 | -0.231 | 0.319 | 0.245 | 0.129 | -0.622 | -0.0851
TGAATGACGTTATAAGATCAGGGAACGTTGCAAA | -0.513 | 0.43 | 0.292 | -0.941 | 0.24 | -0.021 | -0.323 | -0.203

Sequence | PBM binding z-score [1] | PBM binding z-score [2] | PBM binding z-score [3] | PBM binding z-score [4] | PBM binding z-score [5] | PBM binding z-score [6] | PBM binding z-score [7] | PBM binding z-score [8]
TGAATGAGGTTAAAGAACAGGGAACGTGGCGTCG | 0.64 | 1.86 | 1.5 | 1.33 | 2.68 | 2.03 | 0.34 | 0.66
TAGCCTAGGTCAGATCGGGCAAGTATACGCTATA | 2.01 | 2.85 | 3.43 | -0.344 | 1.29 | 2.98 | -0.283 | -0.339
TCTGCTAGGTCAGTTGGTCAGCCAACGAGCTGCC | 2.3 | 2.84 | 3.3 | 0.162 | 0.782 | 1.06 | -0.436 | -0.81
GCCTGTAGATCAAGGTTAAGAAAGACTAAGCTAA | 0.243 | 0.329 | 0.0689 | 0.0892 | 0.822 | 1.14 | -0.419 | -0.568
TCATATAGGTAATACAGGTGAAGGTCGGCATCTA | 2 | 1.13 | 0.974 | 1.69 | 1.46 | 1.31 | 0.829 | 0.817
CCTAGCGGGCCAATCTGGGTCACTCAAGGCTTGA | 2.14 | 0.91 | 0.984 | -0.4 | 0.724 | 3.59 | 0.327 | -0.159
TCATATAGGTAATAGAGGTGAAAGTCGGCATCTA | 1.33 | 1.08 | 0.999 | 2.14 | 1.68 | 1.91 | 0.432 | 0.435
ACTGACAGGTGAGTGAAGGTAACTCAGCTGGACG | 0.153 | 0.285 | 0.606 | -0.285 | 0.3 | 1.74 | -0.42 | -0.23
CGTCAAAGTTGAAGGTAACGTAACAGAAAGCAGC | 0.588 | 0.945 | 1.11 | 0.128 | 0.848 | 0.402 | -0.078 | -0.0561
GCTAGTTGGTCAGTAAAAGCTCACACACCGGTCG | 0.375 | -0.0691 | 0.0188 | 0.421 | -0.0351 | -0.374 | -0.166 | -0.217
GCAACGAGGGCAAGTTGATAGCAGAGTTTGATGG | 1.66 | 1.61 | 1.77 | 2.2 | 0.98 | 1.36 | 0.152 | 1.66
TTACCAAGGTGAAGGTCGGTGATCCCTCTGTAGA | 1.61 | 1.3 | 0.916 | -0.375 | 1.5 | 2.21 | 0.976 | 0.13
CCGACTGGGGGAAAGGTTACCATACTCAGTACGA | 2.1 | 2.79 | 1.78 | 0.141 | 3.06 | 2.14 | 0.672 | 0.298
GGAACGAGAGCATTCGAGTTGATAGCATGGCGAT | -1.06 | -0.435 | -0.276 | 0.441 | -0.118 | 1.04 | -1.57 | -0.57
CCGCCTGGGGCAAGGTTACCATAACGCACAGCCA | 1.52 | 1.06 | 1.1 | -0.994 | 0.987 | 1.3 | 0.7 | -0.0695
TCGAGTAGGTTAGGGGCATACAGAATGGCGTCGA | 0.759 | 0.546 | 0.52 | 0.367 | 1 | 0.925 | 0.135 | 0.73
GCTATTAGTTGAAAGGGCAACCCAATGATTCTCG | 1.98 | 1.31 | 1.34 | 1.09 | 1.3 | 0.458 | -0.122 | 0.235
TCGAGTAGGCTAGGGGCATTCAGAATGGCGTCGA | -0.0899 | -0.329 | -0.498 | -0.0684 | 0.0581 | 0.177 | -0.929 | -0.279
